FBW7 act – human FBW7 E3 ligase activation, primary screen | Q969H0 | AlphaScreen FBW7–phospho-cyclin E peptide binding, activator screen | normalized activity (activation), % at 26.1 µM | actives 0.13% (n = 650,000); in the data active = normalized activity above about 1.9%;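 also: purified mutant Fbw7 with reduced substrate affinity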
GPR151 activ – activates the human receptor GPR151. PathHunter beta-arrestin GPR151 cells, luminescence. Q8TDV0. activation, % at 11.2 µM. actives 1% (n = 650,000); in the data active = activation above about 4.9%;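 also: 0% = median of compound wells and 100% = cells with positive control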
MITF primary – human MITF inhibition, primary screen | O75030 | AlphaScreen MITF homodimerization, bead proximity signal | inhibition, % at 2.6 µM | actives 0.91% (n = 650,000) | AID 1259374; in the data active = inhibition above about 50%;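 also: 0% = vehicle wells with protein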
Target sequence (O75030 whole entry, looked up): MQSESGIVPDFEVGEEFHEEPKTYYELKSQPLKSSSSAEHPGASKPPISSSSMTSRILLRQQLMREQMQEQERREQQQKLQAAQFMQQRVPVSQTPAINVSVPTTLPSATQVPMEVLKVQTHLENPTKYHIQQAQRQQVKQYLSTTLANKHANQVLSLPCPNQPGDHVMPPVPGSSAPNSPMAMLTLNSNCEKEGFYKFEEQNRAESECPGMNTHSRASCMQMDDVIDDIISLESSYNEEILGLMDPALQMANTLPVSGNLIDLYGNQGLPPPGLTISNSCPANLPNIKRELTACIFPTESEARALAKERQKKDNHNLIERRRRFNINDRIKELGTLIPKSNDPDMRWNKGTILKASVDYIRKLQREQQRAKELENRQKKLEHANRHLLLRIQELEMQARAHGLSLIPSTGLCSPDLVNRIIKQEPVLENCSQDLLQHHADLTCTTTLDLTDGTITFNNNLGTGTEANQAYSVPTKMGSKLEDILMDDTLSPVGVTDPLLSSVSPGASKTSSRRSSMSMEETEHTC
TEAD-YAP inh – TEAD-YAP interaction inhibition | AID 1259422 | HEK-TIYL cells, TEAD-Gal4/YAP UAS-luciferase luminescence | inhibition, % at 9.12 µM | actives 1.4% (n = 640,000); in the data active = inhibition above about 32%;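 also: 0% = median of test compound wells and 100% = reference inhibitor wells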
GPR151 confirm – human GPR151 activation, confirmation screen; shares compounds with GPR151 activ; GPR151 PathHunter beta-arrestin cells, luminescence, 90 min; % of EA-reagent control over plate median; activation, % at 11.2 µM; 6,700 tested, under 10 active; AID 1508609;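 active = mean percent activation across replicates above the confirmation screen cutoff of 4.91%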
GPR119 counter – counter-screen for GPR151 activators: effect on human GPR119 | activation, % at 11.2 µM | actives 0.3% (n = 6,700) | AID 1508611 | shares compounds with GPR151 activ | GPR119 PathHunter beta-arrestin cells, luminescence, 90 min; 0 = compound-well median, 100 = enzyme-acceptor control;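 active = mean percent activation in the counterscreen above 29.09%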;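 also: counterscreen on off-target GPR119 to flag nonselective hits from the GPR151 activator screen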
Active calls of the source: *; x = not tested or not shown; ! = repeats disagree. Shown are actives, neighbours in structure and some others; about 3.5% of the full set was active somewhere.

SMILES	FBW7 act	GPR151 activ	MITF primary	TEAD-YAP inh	GPR151 confirm	GPR119 counter
O=C1C(Cl)=C(Nc2ccccc2O)C(=O)N1c1ccccc1	0	0	9	-28	x	x
O=C(C[n+]1cccc2ccccc21)c1ccccc1	0	-3	11	-7	x	x
C=CCNCCOc1cc(C)cc(C(C)C)c1	0	-1	-19	-13	x	x
Cn1c(=O)c2c(SCC(=O)N3CCOCC3)nc(C3CCCC3)nc2n(C)c1=O	0	1	6	6	x	x
CN(CC(=O)NC1CCCC1)c1nnc(N2CCCC2=O)s1	1	6.1*	3	-1	0	3
Cc1sc2nc(-c3ccc(Br)o3)[nH]c(=O)c2c1C	0	1	-13	-5	x	x
CN(C)c1ncc(CN2CCN(CCc3ccccc3)C(CCO)C2)s1 (stereo not drawn)	0	9.8*	10	10	0	5
COc1ccc2cc(C)c3nnc(SCC(=O)Nc4nc(C)cs4)n3c2c1	0	0	23	2	x	x
COc1ccc(-c2noc(CN(C)Cc3ccncc3C)n2)c(OC)c1OC	0	15*	7	4	0	10
Cc1ccc2[nH]c(C)c(Br)c(=O)c2c1	0	-1	-13	7	x	x
COC(=O)C1=NNC2C(=O)N(c3ccc(OC)cc3)C(=O)C12 (stereo not drawn)	0	6.1*	18	8	0	8
CS(=O)(=O)N(CC(=O)Nc1cccc(F)c1)c1ccccc1F	0	5	-4	-1	x	x
CC(C)c1ccc(/C=C2\N=C(c3ccc4c(c3)OCO4)OC2=O)cc1	0	0	14	9	x	x
O=C(CSc1nc2ccc(NC(=O)c3ccccc3)cc2s1)NCc1ccccc1	0	2	18	-18	x	x
CCN=c1scc(C)n1/N=C/c1ccc2c(c1)OCCO2	0	-2	12	-28	x	x
O=C(N=C1N=C2C=CC(Cl)=CN2Cc2ccccc21)c1ccco1	0	-7	6	-43	x	x
COc1ccc(CN(C)CCN(C)C)c(OC)c1C	0	6.6*	9	4	1	0
CCOC(=O)c1ccc(S(=O)(=O)Nc2c(C(=O)OCC)oc3ccccc23)cc1	0	-2	10	4	x	x
COc1c(C)cccc1C(=O)NC12CC3CC(CC(C3)C1)C2	0	0	-8	-5	x	x
Cc1cccn2c(CN3CCCCC3CCn3cccn3)c(C(=O)N3CCOCC3)nc12 (stereo not drawn)	0	7.8*	-13	1	0	4
CC(=O)c1ccc2ccccc2c1OC(=O)c1ccc(Br)o1	0	6.3*	0	3	-1	-15
CCOC(=O)C(C)Sc1nnc(NC(=O)c2c(F)cccc2Cl)s1 (stereo not drawn)	0	5.0*	1	2	0	4
COc1ccc(CCNc2nc(Nc3ccc(-n4ccnc4)cc3)ncc2C)cc1	1	4.9*	7	18	0	-8
Cc1cccc(C)c1N(CC(=O)N1CCCCC1)S(C)(=O)=O	0	0	3	-1	x	x
CC(C)(C)NS(=O)(=O)c1ccc2nc(NC(=O)c3cccnc3)sc2c1	0	6.2*	-5	-5	1	13
SMILES	FBW7 act	GPR151 activ	MITF primary	TEAD-YAP inh	GPR151 confirm	GPR119 counter
C/C=C/c1ccc(OCCCCN2CC(C)OC(C)C2)c(OC)c1 (stereo not drawn)	0	1	32	-10	x	x
CC(C)C[C@H]1C(=O)N2CCN(Cc3cnn(-c4ccccc4Cl)c3)C[C@@H]2C(=O)N1C	0	5.8*	-5	-16	0	4
CCCCCCCCCCCCC/C=C/[C@@H](O)[C@H](COP(=O)(O)O)NC(=O)CCCCCCC	x	5.2*	-7	x	0	-11
COCCCN1C(=O)C(=O)/C(=C(\O)c2ccccc2)C1c1ccc(C(C)C)cc1 (stereo not drawn)	0	5.3*	5	9	-1	-5
O=C(N/N=C/c1ccc2c(c1)OCCO2)C(=O)Nc1cccc(Br)c1	0	-1	-9	-4	x	x
O=C(Nc1nnc(-c2ccc([N+](=O)[O-])cc2)s1)c1ccc(Cl)c(Cl)c1	0	-1	9	4	x	x
COc1ccc(S(=O)(=O)Nc2ccccc2SC)cc1C	0	1	-6	-7	x	x
Cc1ccc(C(=O)N2CCCc3ccccc32)cc1C	0	-1	4	-12	x	x
COC(=O)c1ccc(COC(=O)/C=C/c2ccc3c(c2)OCO3)cc1	0	4	-6	-16	x	x
Cc1ccc(CNC(=O)CCCn2c(=O)c3ccccc3n(CC(N)=O)c2=O)cc1	0	5.2*	-3	0	1	4
COC(=O)C1=C(C)N=c2s/c(=C\c3c(F)cccc3Cl)c(=O)n2C1c1ccccc1 (stereo not drawn)	0	5.3*	-3	14	0	6
CC(C)(C)CC(=O)Nc1cccc(C#N)c1	0	1	-5	-2	x	x
CCOc1ccc(S(=O)(=O)NC2CCCCC2)cc1	0	5.3*	12	4	-1	-6
CC(=O)Nc1ccc(Nc2cc(C)nc(Nc3ccccc3)n2)cc1	0	0	6	-17	x	x
CCC(=O)Nc1nc2c(OC)ccc(OC)c2s1	0	5.0*	5	12	-1	2
CN1C(=O)OC2(C)CCc3ccccc3C12C (stereo not drawn)	0	5.0*	-10	5	0	8
Cc1ccc(-c2nnc3sc(NC(=O)CC(C)C)nn23)cc1	0	27*	-1	5	1	4
Cc1cccc2c1NC(=O)/C2=C\C(=O)c1cccs1	0	6.6*	-1	7	0	1
CC1SC(C)C(=O)N(CC(=O)NCc2ccccc2)C1=O (stereo not drawn)	0	0	10	-1	x	x
COc1ccc(CCN(C)C2CCCN(Cc3c(C)nn(C)c3Cl)C2)cc1OC (stereo not drawn)	0	5.9*	12	9	0	4
COc1ccc(S(=O)(=O)NCC2CCCN(C(=O)c3sccc3C)C2)cc1 (stereo not drawn)	0	5.5*	-10	17	1	8
CCOc1ccc(NC(=O)N2CCC(Cn3cnc4cc(C)c(C)cc43)CC2)cc1	0	5.8*	7	10	1	4
CC(=O)N1CCOc2cc(S(=O)(=O)NC(C)c3ccccc3)ccc21 (stereo not drawn)	0	3	2	-6	x	x
O=C(NC1CC1)C1CCC(=O)N1C1CCCCC1 (stereo not drawn)	0	8.5*	12	0	-1	-8
Cc1cccc(NC(=O)CC(C)S(=O)(=O)c2ccc3c(c2)SCC(=O)N3)c1C (stereo not drawn)	0	5.8*	-2	1	0	-1

Bioassay records as filed in PubChem BioAssay.
